Structures are written as SMILES. A number with no mark means an inactive call. For some of these results: Entries with a potency or affinity are not part of this list. Active and inactive are the calls of the source. Unless noted, no rule for the calls is given here.

Experiment [1] in a line: antimalarial activity against Dd2 strain (AID 2302;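 active = growth inhibition above 50% at the single 2 µM test dose, taken to imply half-maximal potency below 2 µM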;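 also: 0% = DMSO untreated growth and 100% = chloroquine plus artemisinin killed control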). The note with it: P. falciparum Dd2 in RBCs, LDH growth readout, 72 h; at 2 µM; hits give high values.
A short description of experiment [2]: human hepatoma cell viability loss – ATP luminescence, cytotoxicity control for P. falciparum antimalarial project, primary screen (AID 2303;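 active = inhibition above 50%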;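 also: 0% = DMSO wells and 100% = digitonin-killed cells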). The note with it: HepG2 viability, 24-48 h, at 10 µM, hits give high values.
Experiment [3] deals with L-lactate dehydrogenase (Plasmodium falciparum (isolate CDC / Honduras)) (UniProt Q27743). The experiment in a line: PfLDH activity inhibition – cell lysate, 3D7 strain, counter-screen for P. falciparum growth inhibition project (AID 2304).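 Also: 0% = vehicle and 100% = reference inhibitor.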 The settings on record: P. falciparum 3D7 crude extract, LDH APAD/NBT absorbance; at 2 µM; hits give high values. (A counterscreen serves to expose hits that act by an unwanted route or on another target.)

Experiment [4] can be described thus: inhibition of 3D7 malaria parasite growth – strain 3D7 (AID 2306).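 Also: 0% = DMSO wells and 100% = chloroquine plus artemisinin control wells.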 The settings on record: P. falciparum 3D7 erythrocytic growth, LDH absorbance, 72 h; at 2 µM; hits give high values.
For experiment [5], the target named is Calcium-dependent protein kinase 1 (Plasmodium falciparum (isolate 3D7)) (UniProt P62344). The experiment in a line: PfCDPK1 kinase inhibitors, biochemical, TCAMS library (AID 1159585; cut-off not given, nearly all actives have IC50 up to about 0.98 µM;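 also: inhibitors leave more ATP so luminescence rises with inhibition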). The note with it: recombinant PfCDPK1, Kinase-Glo ATP depletion luminescence. For orientation: In Kinase-Glo more light means more ATP remaining.
Experiment [6] has as its target Plasmodium falciparum protein kinase 6 (PK6, PF3D7_1337100) (UniProt Q8IDW1). In words: PfPK6 kinase inhibitors, biochemical, TCAMS library (AID 1159586). The note with it: recombinant PfPK6, Kinase-Glo ATP depletion luminescence.
For experiment [7], the target named is Protein kinase 7 (PK7), Plasmodium falciparum 3D7 (PF3D7_0213400) (UniProt Q7YTF7). In words: inhibition of Plasmodium PK7 catalytic activity – biochemical, TCAMS antimalarial set, Kinase-Glo luminescence (AID 1159587). The settings on record: recombinant PfPK7, Kinase-Glo ATP depletion luminescence.
Experiment [8] addresses Calcium-dependent protein kinase 4 (Plasmodium falciparum (isolate 3D7)) (UniProt Q8IBS5). In words: PfCDPK4 kinase inhibitors, biochemical, TCAMS library (AID 1159588; cut-off not given, nearly all actives have IC50 up to about 0.91 µM). The settings on record: recombinant PfCDPK4, Kinase-Glo ATP depletion luminescence.

Sequence of Calcium-dependent protein kinase 4 (Plasmodium falciparum (isolate 3D7)) (Q8IBS5 whole entry, looked up): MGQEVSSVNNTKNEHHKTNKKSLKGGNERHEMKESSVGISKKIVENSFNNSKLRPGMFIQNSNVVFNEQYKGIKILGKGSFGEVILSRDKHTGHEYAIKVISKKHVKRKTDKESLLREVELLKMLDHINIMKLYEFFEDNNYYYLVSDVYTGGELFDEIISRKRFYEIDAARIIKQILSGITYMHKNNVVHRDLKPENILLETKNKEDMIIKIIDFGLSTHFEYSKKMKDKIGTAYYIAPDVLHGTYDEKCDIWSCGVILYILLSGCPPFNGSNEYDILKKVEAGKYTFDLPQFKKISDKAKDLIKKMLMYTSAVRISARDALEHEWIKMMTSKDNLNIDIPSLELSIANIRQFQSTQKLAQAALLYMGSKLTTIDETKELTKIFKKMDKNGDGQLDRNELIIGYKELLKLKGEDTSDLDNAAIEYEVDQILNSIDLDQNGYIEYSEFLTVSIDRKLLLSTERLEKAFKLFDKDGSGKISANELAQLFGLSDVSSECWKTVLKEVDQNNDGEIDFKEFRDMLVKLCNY
Sequence of L-lactate dehydrogenase (Plasmodium falciparum (isolate CDC / Honduras)) (Q27743 whole entry, looked up): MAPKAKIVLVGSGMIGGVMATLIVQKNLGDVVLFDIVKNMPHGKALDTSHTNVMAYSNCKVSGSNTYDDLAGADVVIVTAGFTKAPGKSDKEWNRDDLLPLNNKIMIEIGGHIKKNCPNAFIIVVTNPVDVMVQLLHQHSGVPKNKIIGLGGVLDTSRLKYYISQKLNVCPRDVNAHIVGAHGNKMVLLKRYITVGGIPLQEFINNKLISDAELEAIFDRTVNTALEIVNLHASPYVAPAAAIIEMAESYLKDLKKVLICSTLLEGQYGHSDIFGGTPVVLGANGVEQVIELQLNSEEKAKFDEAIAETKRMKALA
Sequence of Protein kinase 7 (PK7), Plasmodium falciparum 3D7 (PF3D7_0213400) (Q7YTF7 1-343): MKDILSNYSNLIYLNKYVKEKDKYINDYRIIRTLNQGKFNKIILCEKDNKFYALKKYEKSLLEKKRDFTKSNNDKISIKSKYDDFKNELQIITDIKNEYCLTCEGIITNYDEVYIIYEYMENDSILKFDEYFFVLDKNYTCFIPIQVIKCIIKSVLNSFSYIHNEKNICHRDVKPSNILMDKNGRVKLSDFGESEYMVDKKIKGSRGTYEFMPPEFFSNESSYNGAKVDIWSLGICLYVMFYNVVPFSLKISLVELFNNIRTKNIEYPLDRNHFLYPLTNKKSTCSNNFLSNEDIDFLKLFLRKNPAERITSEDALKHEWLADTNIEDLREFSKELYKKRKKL
Sequence of Calcium-dependent protein kinase 1 (Plasmodium falciparum (isolate 3D7)) (P62344 whole entry, looked up): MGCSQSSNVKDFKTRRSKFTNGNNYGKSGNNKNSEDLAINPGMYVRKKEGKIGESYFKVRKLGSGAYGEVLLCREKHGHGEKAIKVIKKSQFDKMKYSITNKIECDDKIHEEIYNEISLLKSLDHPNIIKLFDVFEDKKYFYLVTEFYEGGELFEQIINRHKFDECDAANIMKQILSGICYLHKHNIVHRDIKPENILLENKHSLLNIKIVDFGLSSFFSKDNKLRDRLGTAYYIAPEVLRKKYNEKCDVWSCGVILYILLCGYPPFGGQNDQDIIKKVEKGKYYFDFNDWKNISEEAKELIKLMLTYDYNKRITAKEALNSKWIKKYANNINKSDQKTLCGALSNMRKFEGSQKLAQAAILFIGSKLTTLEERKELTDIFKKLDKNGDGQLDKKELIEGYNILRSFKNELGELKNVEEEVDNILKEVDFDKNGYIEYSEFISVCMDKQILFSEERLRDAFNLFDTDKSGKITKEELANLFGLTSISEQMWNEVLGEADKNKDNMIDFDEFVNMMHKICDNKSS
Sequence of Plasmodium falciparum protein kinase 6 (PK6, PF3D7_1337100) (Q8IDW1 1-305): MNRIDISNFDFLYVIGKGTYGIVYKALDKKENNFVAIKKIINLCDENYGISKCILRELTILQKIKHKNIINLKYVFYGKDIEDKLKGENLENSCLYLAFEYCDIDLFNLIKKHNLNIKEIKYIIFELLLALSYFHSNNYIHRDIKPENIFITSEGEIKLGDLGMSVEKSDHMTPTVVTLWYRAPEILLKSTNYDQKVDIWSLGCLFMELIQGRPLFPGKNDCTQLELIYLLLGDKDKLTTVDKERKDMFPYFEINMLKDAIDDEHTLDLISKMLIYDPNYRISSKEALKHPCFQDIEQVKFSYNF

Broadly, the inhibition is the drop in the measured response relative to a control, in per cent. `COc1cc(CNC[C@@H](O)[C@H](Cc2ccccc2)NC(=O)c2cc(OC(C)C)cc(N3CCCCS3(=O)=O)c2)cc(OC)c1`: the growth inhibition in experiment [1] is 94% (active); in experiment [4] it was 100% (active). The values for the inhibition in experiment [2] and in experiment [3] were 7% and 4%, respectively. The result in experiment [5], in experiment [6], in experiment [7] and in experiment [8] was inactive.

Take `CCCOc1ccc(-c2nonc2NC(=O)c2ccccc2OC)cc1OCCC`: the values for the growth inhibition in experiment [1] and in experiment [4] were 82% (active) and 98% (active), respectively. Besides, the inhibition in experiment [2] is 23%; in experiment [3], -1%. Moreover, the outcome in experiment [5], in experiment [6], in experiment [7] and in experiment [8] was inactive.

For `CN(C)CCOc1cc(NC(=O)Nc2ccc(Cl)cc2C(F)(F)F)ccc1I`, the growth inhibition in experiment [1] is 16%; in experiment [4] it was 96% (active). Moreover, the inhibition in experiment [2] was -2%; in experiment [3], 5%. In addition, the result in experiment [5], in experiment [6], in experiment [7] and in experiment [8] was inactive.

As to `COc1ccc2nc(C)cc(NN=Cc3cc(OC)c(OC)cc3OC)c2c1`, the growth inhibition in experiment [1] was 56% (active); in experiment [4] it was 100% (active). For the same compound, the inhibition in experiment [2] was 1%; in experiment [3], 5%. The outcome in experiment [5], in experiment [6], in experiment [7] and in experiment [8] was inactive.

As for `CN1CCN(CCCNc2ncc3c(-c4ccc(NC(=O)Nc5cc(C(F)(F)F)ccc5F)c(F)c4)nn(C)c3n2)CC1`, the growth inhibition in experiment [1] was 94% (active); in experiment [4] it was 98% (active). The inhibition was 100% (active) in experiment [2] and 1% in experiment [3]. Also, the outcome in experiment [5], in experiment [6], in experiment [7] and in experiment [8] was inactive.

Consider `COc1ccc(CN2CCCN(Cc3cccc(NC(=O)c4ccc(Cl)c(Cl)c4)c3)CC2)cc1`, for which the growth inhibition in experiment [1] is 19%; in experiment [4], 86% (active). Moreover, the inhibition was 38% in experiment [2] and 5% in experiment [3]. Also, the result in experiment [5], in experiment [6], in experiment [7] and in experiment [8] was inactive.

Turning to `CCOc1ccc(C=CC(=O)Nc2ccc3nc(N4CCN(C)CC4)cc(C)c3c2)cc1OC`, the growth inhibition is 70% (active) in experiment [1] and 102% (active) in experiment [4]. Besides, the inhibition in experiment [2] was -2%; in experiment [3], -10%. For the same compound, the outcome in experiment [5], in experiment [6], in experiment [7] and in experiment [8] was inactive.

For `CCC1CN2CCc3c([nH]c4ccccc34)C2CC1CC1=NCCc2c1[nH]c1ccc(OC)cc21` (stereo not given), the growth inhibition in experiment [1] was 68% (active); in experiment [4], 101% (active). For the same compound, the values for the inhibition in experiment [2] and in experiment [3] were 99% (active) and 1%, respectively. Further, the result in experiment [5], in experiment [6], in experiment [7] and in experiment [8] was inactive.

For `Cc1ccnc(-n2c(C)cc(C=C3SC(=Nc4ccccc4)N(Cc4ccco4)C3=O)c2C)c1`, the results for the growth inhibition in experiment [1] and in experiment [4] were 98% (active) and 99% (active), respectively. Besides, the results for the inhibition in experiment [2] and in experiment [3] were -5% and -1%, respectively. The outcome in experiment [5], in experiment [6], in experiment [7] and in experiment [8] was inactive.

`CC(Cc1ccc(NC(=O)c2ccc(CC(C)NCc3ccc(Cl)c(Cl)c3)cc2)cc1)NCCc1cccc(Cl)c1` (stereo not given): the growth inhibition in experiment [1] was 33%; in experiment [4] it was 92% (active). For the same compound, the inhibition in experiment [2] was 26%; in experiment [3], 4%. In addition, the result in experiment [5], in experiment [6], in experiment [7] and in experiment [8] was inactive.

In the case of `CN(C)C(=NCCCCCCN=C(NC(N)=NCc1ccc(Cl)c(Cl)c1)N(C)C)NC(N)=NCc1ccc(Cl)c(Cl)c1`, the growth inhibition in experiment [1] is 99% (active); in experiment [4] it was 93% (active). Further, the inhibition in experiment [2] is 20%; in experiment [3] it was -9%. Moreover, the result in experiment [5], in experiment [6], in experiment [7] and in experiment [8] was inactive.

For `CC1CCCCN1S(=O)(=O)c1ccc(NC(=O)c2cc(-c3ccccc3O)n[nH]2)cc1` (stereo not given), the growth inhibition in experiment [1] was 96% (active); in experiment [4], 90% (active). The inhibition was 26% in experiment [2] and -1% in experiment [3]. The result in experiment [5], in experiment [6], in experiment [7] and in experiment [8] was inactive.

Take `Cc1ccc2c(NN=Cc3ccccc3[N+](=O)[O-])cc(C)nc2c1`: the values for the growth inhibition in experiment [1] and in experiment [4] were 100% (active) and 102% (active), respectively. The values for the inhibition in experiment [2] and in experiment [3] were 13% and 4%, respectively. The outcome in experiment [5], in experiment [6], in experiment [7] and in experiment [8] was inactive.

Turning to `Nc1c2c(nc3ccc(NC(=O)CCCCCc4ccccc4)cc13)CCCC2`, the growth inhibition in experiment [1] was 36%; in experiment [4], 102% (active). Also, the results for the inhibition in experiment [2] and in experiment [3] were 32% and 4%, respectively. The result in experiment [5], in experiment [6], in experiment [7] and in experiment [8] was inactive.

On to `O=C(Nc1cccc(-c2ccc(-c3nc4ccc(F)cc4[nH]3)s2)c1)c1ccncc1`, for which the figures for the growth inhibition in experiment [1] and in experiment [4] were 29% and 96% (active), respectively. Moreover, the inhibition in experiment [2] was 74% (active); in experiment [3] it was -8%. Besides, the outcome in experiment [5], in experiment [6], in experiment [7] and in experiment [8] was inactive.

`O=C(N[C@H]1CCN(Cc2ccc(OCCN3CCCC3)c3ccccc23)C1)c1ccc(Cl)c(Cl)c1`: the growth inhibition in experiment [1] was 51% (active); in experiment [4] it was 100% (active). Besides, the inhibition in experiment [2] is 90% (active); in experiment [3], -1%. Moreover, the result in experiment [5], in experiment [6], in experiment [7] and in experiment [8] was inactive.

`NC(N)=NN=CC(=O)Nc1cc([N+](=O)[O-])cc([N+](=O)[O-])c1`: the growth inhibition was -2% in experiment [1] and 100% (active) in experiment [4]. Also, the inhibition in experiment [2] was -5%; in experiment [3], -4%. The result in experiment [5], in experiment [6], in experiment [7] and in experiment [8] was inactive.

Regarding `COc1ccc(-c2nonc2NC(=O)c2ccc(OC(C)C)cc2)cc1OC`, the growth inhibition in experiment [1] was 99% (active); in experiment [4], 100% (active). The inhibition in experiment [2] is 11%; in experiment [3] it was -3%. The result in experiment [5], in experiment [6], in experiment [7] and in experiment [8] was inactive.

For `COC(=O)c1cccc(CNCc2ccc(-c3ccc(-c4nc5ccc(C(F)(F)F)cc5[nH]4)cc3)cc2)c1`, the growth inhibition is 98% (active) in experiment [1] and 101% (active) in experiment [4]. The inhibition in experiment [2] was 22%; in experiment [3], 0%. For the same compound, the outcome in experiment [5], in experiment [6], in experiment [7] and in experiment [8] was inactive.

Take `CCOc1cc(C(=O)NCCCN2CCN(c3cccc(Cl)c3)CC2)ccc1-c1nc2cc(Cl)c(F)cc2[nH]1`: the growth inhibition in experiment [1] was 19%; in experiment [4] it was 96% (active). Further, the inhibition is 16% in experiment [2] and 7% in experiment [3]. Also, the outcome in experiment [5], in experiment [6], in experiment [7] and in experiment [8] was inactive.
